Source: PubChem BioAssay (NCI)
About 79,000 compounds went through this panel and 15% of them were active in at least one assay; those are over-represented in the sample as a whole. Unmarked numbers belong to inactive results. Calls of active or inactive are those of the source. No stated cut-off is given here; in the data, active means growth inhibition above about 70%; inactive means the rest.

Test: NCI Yeast Anticancer Drug Screen. Data for the rad50EPP+ strain (AID 151);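 further: 0% = growth of vehicle-treated control cultures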
Conditions: S. cerevisiae rad50 mutant strain, hits give high values
Procedure: Growth inhibition of yeast strains with defined genetic alterations is measured as a screen for potential anti-cancer activity. Selected strains with alterations in DNA damage repair or cell cycle control were exposed to compounds and growth inhibition was measured relative to vehicle treated controls. The strain used in this assay is rad50EPP+

COc1ccc2nc3c([N+](=O)[O-])ccc(NCCN(C)C)c3c(NCCN(C)C)c2c1
growth inhibition (at 1.2 µM): 0% | growth inhibition (at 3.7 µM): 3% | growth inhibition (at 11.0 µM): 1% | growth inhibition (at 33.0 µM): 5% | growth inhibition (at 100.0 µM): 14%

O=C(O)c1ccccc1-c1ccccc1C(=O)Nc1ccc2c(c1)Cc1ccccc1-2
growth inhibition (at 1.2 µM): -2% | growth inhibition (at 3.7 µM): 2% | growth inhibition (at 11.0 µM): 3% | growth inhibition (at 33.0 µM): 10% | growth inhibition (at 100.0 µM): 25%

CCN(CC)CCC(=O)c1ccc(Oc2ccc(F)cc2)cc1
growth inhibition (at 1.2 µM): -9% | growth inhibition (at 3.7 µM): -30% | growth inhibition (at 11.0 µM): 9% | growth inhibition (at 33.0 µM): 36% | growth inhibition (at 100.0 µM): 93% (active)

OC(COc1cccc2ccccc12)CN1CCOCC1 (stereo not given)
growth inhibition (at 1.2 µM): -5% | growth inhibition (at 3.7 µM): -6% | growth inhibition (at 11.0 µM): -9% | growth inhibition (at 33.0 µM): -9% | growth inhibition (at 100.0 µM): -3%

NNc1c(F)c(F)cc(F)c1F
growth inhibition (at 1.2 µM): 2% | growth inhibition (at 3.7 µM): -1% | growth inhibition (at 11.0 µM): 21% | growth inhibition (at 33.0 µM): 54% | growth inhibition (at 100.0 µM): 82% (active)

CC(C)NC(=O)OCc1c(COC(=O)NC(C)C)c(-c2ccc(Cl)c(Cl)c2)n2c1CCC2
growth inhibition (at 1.2 µM): -23% | growth inhibition (at 3.7 µM): -18% | growth inhibition (at 11.0 µM): -5% | growth inhibition (at 33.0 µM): -18% | growth inhibition (at 100.0 µM): -4%

CCC[CH2][Ge]([CH2]CCC)([CH2]CCC)[O]C(=O)C(OC)c1ccccc1 (stereo not given)
growth inhibition (at 1.2 µM): -2% | growth inhibition (at 3.7 µM): 3% | growth inhibition (at 11.0 µM): 6% | growth inhibition (at 33.0 µM): 16% | growth inhibition (at 100.0 µM): 34%

OC1(c2ccccc2)CSC2=Nc3ccccc3C3CCN1N23 (stereo not given)
growth inhibition (at 1.2 µM): -29% | growth inhibition (at 3.7 µM): -40% | growth inhibition (at 11.0 µM): -47% | growth inhibition (at 33.0 µM): -22% | growth inhibition (at 100.0 µM): 66%
